Source: the supplement of paper PMC10849652
Of roughly 8,800 targets only a part is listed; those with a hit were picked by preference. About 0.5% of all pairs of compound and target were hits.

Assays:
Test in all cases: log2 fold change, soluble protein after heating vs DMSO (PISA); higher = thermal stabilisation; K562 lysate, 10 uM; active = over 0.2 and 3.5 SD of the protein, either way, in both replicates (recomputed)
ibrutinib = compound: C=CC(=O)N1CCC[C@@H](n2nc(-c3ccc(Oc4ccccc4)cc3)c3c(N)ncnc32)C1 [ibrutinib]
In short: (§1)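 Following dounce homogenisation of K562 pellets in PBS pH 7.4 with 1 mM MgCl2, crude extract at 1 mg/mL protein was incubated for 30 min with 10 μM compound. Aliquots were then heated for 3 min over 48°C-58°C and pooled, NP-40 was added to 0.5% at 4°C, and soluble protein was recovered as the supernatant at 21,000xg for 90 min. Channel-sum-equalised TMTpro 16plex LC-MS/MS quantified this protein. Each value, from duplicates, is a log-two fold change in thermal stability relative to solvent controls.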

[1] = compound: CC(=O)c1cnc2ccc(-c3cc(Cl)c(O)c(Cl)c3)nc2c1N[C@H]1CC[C@H](CN(C)C)CC1
In short: as §1

ralimetinib = compound: CC(C)(C)Cn1c(N)nc2ccc(-c3[nH]c(C(C)(C)C)nc3-c3ccc(F)cc3)nc21 [ralimetinib]
In short: as §1

[2] = compound: CC(C)(O)CC(=O)NCCn1ccc2ncnc(Nc3ccc(Oc4cccc(C(F)(F)F)c4)c(Cl)c3)c21
In short: as §1

[3] = compound: CC(C)C1=C2N=C(C=C(N2N=C1)NCC3=CC=CC=C3)NCCCCCCN
In short: as §1

[4] = compound: CC1=C(C(CC(=O)N1)C2=CC=C(C=C2)C(F)(F)F)C(=O)NC3=C(C=C4C(=C3)C=NN4)F
In short: as §1

[5] = compound: CC1=C(C2=C(C=C1)C(=O)C3=CC=CC=C3N2CCCN)C
In short: as §1

[6] = compound: CC1=C(C=C(C=C1)NC(=O)C2=CC(=CC=C2)C(C)(C)C#N)NC3=CC4=C(C=C3)N=CN(C4=O)C
In short: as §1

[7] = compound: CC1=C(C=C(C=C1)NC(=O)C2=CC(=CC=C2)N(C)C)NC(=O)C3=CC=C(C=C3)O
In short: as §1

[8] = compound: CC1=CC=C(C=C1)SC2=C3C=C(SC3=CN=C2)C(=O)N
In short: as §1

Measured: log2 fold change

ECH1 (UniProt Q13011)
UniProt Q13011, sequence (Q13011 whole entry, looked up): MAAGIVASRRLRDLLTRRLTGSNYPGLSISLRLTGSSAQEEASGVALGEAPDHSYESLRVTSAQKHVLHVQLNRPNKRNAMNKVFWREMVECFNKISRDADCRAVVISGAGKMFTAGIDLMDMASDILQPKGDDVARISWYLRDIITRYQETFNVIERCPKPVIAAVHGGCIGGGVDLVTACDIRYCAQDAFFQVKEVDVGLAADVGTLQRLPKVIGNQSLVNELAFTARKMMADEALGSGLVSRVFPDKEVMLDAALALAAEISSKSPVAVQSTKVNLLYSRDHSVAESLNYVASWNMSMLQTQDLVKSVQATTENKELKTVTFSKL
inactive: ibrutinib -0.035 | [1] -0.02 | ralimetinib 0.064 | [2] -0.036 | [3] -0.033 | [4] 0.04 | [5] -0.02 | [6] -0.017 | [7] -0.018 | [8] 0.013

DVL2 (UniProt O14641)
inactive: ibrutinib -0.032 | [1] 0.085 | ralimetinib 0.022 | [2] 0.032 | [3] -0.019 | [4] 0.028 | [5] -0.056 | [6] -0.072 | [7] 0.045 | [8] 0.11

FYCO1 isoform 4 (UniProt Q9BQS8)
UniProt Q9BQS8, sequence (Q9BQS8 whole entry, looked up): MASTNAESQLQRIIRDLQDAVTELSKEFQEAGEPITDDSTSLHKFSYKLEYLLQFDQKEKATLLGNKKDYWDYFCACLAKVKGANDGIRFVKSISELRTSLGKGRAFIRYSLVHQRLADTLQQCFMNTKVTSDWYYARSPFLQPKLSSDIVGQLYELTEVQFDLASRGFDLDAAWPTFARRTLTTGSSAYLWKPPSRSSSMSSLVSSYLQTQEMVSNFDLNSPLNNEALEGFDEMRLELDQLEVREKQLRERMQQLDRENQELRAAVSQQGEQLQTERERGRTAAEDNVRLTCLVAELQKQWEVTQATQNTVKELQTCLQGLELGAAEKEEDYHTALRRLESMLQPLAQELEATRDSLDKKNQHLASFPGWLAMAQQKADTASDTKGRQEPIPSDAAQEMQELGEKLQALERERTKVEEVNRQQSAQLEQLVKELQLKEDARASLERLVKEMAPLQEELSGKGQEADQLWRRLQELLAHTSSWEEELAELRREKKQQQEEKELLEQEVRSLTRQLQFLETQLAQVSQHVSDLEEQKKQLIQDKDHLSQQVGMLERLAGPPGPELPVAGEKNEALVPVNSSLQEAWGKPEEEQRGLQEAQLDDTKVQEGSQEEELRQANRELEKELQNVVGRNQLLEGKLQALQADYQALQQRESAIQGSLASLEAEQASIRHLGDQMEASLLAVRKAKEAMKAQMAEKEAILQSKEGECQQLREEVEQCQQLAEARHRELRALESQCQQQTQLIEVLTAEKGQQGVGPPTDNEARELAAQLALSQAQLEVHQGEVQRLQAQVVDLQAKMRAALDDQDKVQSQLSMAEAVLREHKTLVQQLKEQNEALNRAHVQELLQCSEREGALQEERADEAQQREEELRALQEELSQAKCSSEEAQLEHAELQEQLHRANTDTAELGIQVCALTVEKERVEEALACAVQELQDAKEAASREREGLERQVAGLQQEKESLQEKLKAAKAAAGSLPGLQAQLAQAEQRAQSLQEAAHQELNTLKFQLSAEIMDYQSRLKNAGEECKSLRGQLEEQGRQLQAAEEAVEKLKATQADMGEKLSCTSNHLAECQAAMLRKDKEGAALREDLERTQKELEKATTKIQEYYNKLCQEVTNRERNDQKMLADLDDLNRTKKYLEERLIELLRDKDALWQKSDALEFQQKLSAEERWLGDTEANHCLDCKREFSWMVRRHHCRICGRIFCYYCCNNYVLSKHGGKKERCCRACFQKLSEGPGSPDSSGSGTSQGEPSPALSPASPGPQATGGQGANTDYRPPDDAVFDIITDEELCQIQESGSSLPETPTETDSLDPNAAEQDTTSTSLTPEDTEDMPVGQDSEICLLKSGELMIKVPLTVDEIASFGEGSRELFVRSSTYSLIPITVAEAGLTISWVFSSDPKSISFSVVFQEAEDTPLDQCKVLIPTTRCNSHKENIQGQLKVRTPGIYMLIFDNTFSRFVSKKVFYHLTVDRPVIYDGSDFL
inactive: ibrutinib -0.012 | [1] -0.015 | ralimetinib 0.021 | [2] -0.026 | [3] 0 | [4] 0.029 | [5] -0.019 | [6] -0.003 | [7] -0.028 | [8] 0

FBXO38 (UniProt Q6PIJ6)
inactive: ibrutinib -0.042 | [1] 0.063 | ralimetinib 0.083 | [2] 0.009 | [3] -0.078 | [4] -0.037 | [5] -0.073 | [6] -0.098 | [7] 0.009 | [8] 0.175

DTWD1 (UniProt Q8N5C7)
UniProt Q8N5C7, sequence (Q8N5C7 whole entry, looked up): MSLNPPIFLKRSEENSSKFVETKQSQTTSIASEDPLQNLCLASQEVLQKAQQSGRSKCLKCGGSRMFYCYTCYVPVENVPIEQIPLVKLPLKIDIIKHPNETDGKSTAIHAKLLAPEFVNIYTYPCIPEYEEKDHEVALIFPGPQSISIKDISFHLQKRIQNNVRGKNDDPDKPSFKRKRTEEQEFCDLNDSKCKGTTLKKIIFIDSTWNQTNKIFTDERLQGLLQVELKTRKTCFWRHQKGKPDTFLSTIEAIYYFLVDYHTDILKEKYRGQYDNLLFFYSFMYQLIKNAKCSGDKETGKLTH
inactive: ibrutinib 0.013 | [1] 0.032 | ralimetinib 0.005 | [2] 0.005 | [3] 0.034 | [4] 0.058 | [5] -0.019 | [6] 0 | [7] -0.02 | [8] -0.027

GART (UniProt P22102)
UniProt P22102, sequence (P22102 whole entry, looked up): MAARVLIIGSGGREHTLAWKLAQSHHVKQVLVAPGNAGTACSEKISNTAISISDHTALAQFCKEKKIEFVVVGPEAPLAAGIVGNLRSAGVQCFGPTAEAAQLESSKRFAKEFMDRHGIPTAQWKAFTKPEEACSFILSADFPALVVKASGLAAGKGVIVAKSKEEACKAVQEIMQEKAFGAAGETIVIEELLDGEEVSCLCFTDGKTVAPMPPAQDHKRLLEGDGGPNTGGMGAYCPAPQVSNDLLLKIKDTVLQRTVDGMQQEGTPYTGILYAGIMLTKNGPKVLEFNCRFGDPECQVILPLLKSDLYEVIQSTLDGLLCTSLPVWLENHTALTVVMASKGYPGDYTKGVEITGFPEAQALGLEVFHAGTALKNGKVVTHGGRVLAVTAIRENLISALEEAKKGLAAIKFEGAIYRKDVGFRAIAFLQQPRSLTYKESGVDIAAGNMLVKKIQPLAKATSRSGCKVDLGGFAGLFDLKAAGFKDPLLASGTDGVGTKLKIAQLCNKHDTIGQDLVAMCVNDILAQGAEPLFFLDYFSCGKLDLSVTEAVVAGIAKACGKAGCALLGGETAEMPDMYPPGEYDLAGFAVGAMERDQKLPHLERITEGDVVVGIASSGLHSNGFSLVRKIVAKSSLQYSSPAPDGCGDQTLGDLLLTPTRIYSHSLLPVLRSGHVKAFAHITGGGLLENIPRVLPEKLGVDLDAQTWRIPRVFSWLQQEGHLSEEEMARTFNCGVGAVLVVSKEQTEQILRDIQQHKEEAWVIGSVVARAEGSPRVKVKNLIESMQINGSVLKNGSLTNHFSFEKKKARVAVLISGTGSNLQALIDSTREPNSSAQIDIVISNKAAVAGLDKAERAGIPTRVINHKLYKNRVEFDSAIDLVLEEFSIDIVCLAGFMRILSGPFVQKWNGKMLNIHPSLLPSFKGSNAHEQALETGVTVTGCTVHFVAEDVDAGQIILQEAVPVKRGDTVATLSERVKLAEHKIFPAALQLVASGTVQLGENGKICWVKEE
inactive: ibrutinib 0.007 | [1] 0.009 | ralimetinib 0.01 | [2] 0.036 | [3] 0.013 | [4] -0.014 | [5] 0.009 | [6] -0.027 | [7] -0.006 | [8] 0.021

FREM2 (UniProt Q5SZK8)
inactive: ibrutinib -0.062 | [1] 0.024 | ralimetinib -0.014 | [2] -0.042 | [3] -0.024 | [4] -0.06 | [5] -0.01 | [6] 0.079 | [7] 0.035 | [8] -0.073

ETHE1 (UniProt O95571)
inactive: ibrutinib -0.029 | [1] -0.01 | ralimetinib 0.03 | [2] -0.021 | [3] -0.092 | [4] 0.087 | [5] 0.022 | [6] 0.011 | [7] 0.046 | [8] -0.042

EIF2AK2 (UniProt P19525)
UniProt P19525, sequence (P19525 whole entry, looked up): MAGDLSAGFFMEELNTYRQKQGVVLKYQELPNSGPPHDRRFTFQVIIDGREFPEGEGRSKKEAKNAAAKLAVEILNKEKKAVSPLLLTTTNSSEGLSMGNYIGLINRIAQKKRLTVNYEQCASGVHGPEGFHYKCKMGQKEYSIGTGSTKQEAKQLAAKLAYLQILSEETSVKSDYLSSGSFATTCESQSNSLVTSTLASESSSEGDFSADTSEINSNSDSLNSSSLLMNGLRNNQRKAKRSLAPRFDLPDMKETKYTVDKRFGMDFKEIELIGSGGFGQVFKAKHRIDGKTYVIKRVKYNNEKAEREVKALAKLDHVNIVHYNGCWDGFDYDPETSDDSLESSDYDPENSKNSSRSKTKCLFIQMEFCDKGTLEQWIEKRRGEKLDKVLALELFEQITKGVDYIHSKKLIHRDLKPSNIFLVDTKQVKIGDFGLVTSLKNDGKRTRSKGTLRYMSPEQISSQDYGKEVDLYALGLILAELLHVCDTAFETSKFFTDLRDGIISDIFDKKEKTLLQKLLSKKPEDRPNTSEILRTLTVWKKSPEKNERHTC
inactive: ibrutinib 0.014 | [1] 0.015 | ralimetinib -0.025 | [2] 0.035 | [3] -0.009 | [4] 0.015 | [5] -0.008 | [6] -0.015 | [7] -0.019 | [8] -0.03

FCHO1 (UniProt O14526)
inactive: ibrutinib -0.053 | [1] 0.022 | ralimetinib 0.018 | [2] 0.014 | [3] 0.013 | [4] 0.031 | [5] 0.018 | [6] 0.002 | [7] 0.004 | [8] 0.041

ESYT2 (UniProt H7BXI1)
inactive: ibrutinib 0.035 | [1] -0.022 | ralimetinib 0.003 | [2] -0.039 | [3] -0.04 | [4] 0.046 | [5] 0.05 | [6] 0.015 | [7] -0.025 | [8] -0.044

FOXK1 (UniProt P85037)
inactive: ibrutinib 0.033 | [1] 0.005 | ralimetinib 0.082 | [2] 0.063 | [3] -0.011 | [4] 0.018 | [5] 0.007 | [6] -0.025 | [7] -0.001 | [8] 0.011

EXOC3 (UniProt O60645)
inactive: ibrutinib -0.029 | [1] -0.012 | ralimetinib 0.025 | [2] 0.048 | [3] 0.025 | [4] 0 | [5] -0.042 | [6] 0.037 | [7] 0.067 | [8] 0.004

FLAD1 (UniProt Q8NFF5)
inactive: ibrutinib -0.011 | [1] 0.002 | ralimetinib 0.016 | [2] -0.014 | [3] -0.072 | [4] -0.004 | [5] -0.026 | [6] 0.002 | [7] 0.011 | [8] 0.015

FXR1 (UniProt P51114)
inactive: ibrutinib 0.023 | [1] -0.011 | ralimetinib -0.017 | [2] 0.032 | [3] 0.002 | [4] 0.014 | [5] -0.006 | [6] -0.01 | [7] 0.02 | [8] 0.016

FTSJ1 (UniProt Q9UET6)
UniProt Q9UET6, sequence (Q9UET6 whole entry, looked up): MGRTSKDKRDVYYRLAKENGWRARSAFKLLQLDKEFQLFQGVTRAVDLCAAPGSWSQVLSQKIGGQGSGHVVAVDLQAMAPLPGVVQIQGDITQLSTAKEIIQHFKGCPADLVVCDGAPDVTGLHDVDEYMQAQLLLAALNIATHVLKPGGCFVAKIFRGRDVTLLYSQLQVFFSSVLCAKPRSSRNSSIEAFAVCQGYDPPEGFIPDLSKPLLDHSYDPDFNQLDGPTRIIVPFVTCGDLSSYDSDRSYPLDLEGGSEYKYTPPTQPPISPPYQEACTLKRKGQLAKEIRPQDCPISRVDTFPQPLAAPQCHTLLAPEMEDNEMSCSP
inactive: ibrutinib 0.004 | [1] -0.006 | ralimetinib -0.03 | [2] 0.094 | [3] -0.054 | [4] 0.011 | [5] 0.069 | [6] -0.024 | [7] 0.062 | [8] 0.03

ENGASE (UniProt Q8NFI3)
inactive: ibrutinib 0.019 | [1] 0.019 | ralimetinib -0.02 | [2] 0.012 | [3] -0.02 | [4] -0.002 | [5] 0.012 | [6] -0.046 | [7] 0.067 | [8] 0

FAM83D (UniProt Q9H4H8)
inactive: ibrutinib 0.028 | [1] 0.031 | ralimetinib 0.041 | [2] -0.018 | [3] 0.013 | [4] 0.038 | [5] -0.098 | [6] -0.032 | [7] 0.031 | [8] 0.017

ELF2 (UniProt Q15723)
inactive: ibrutinib 0.07 | [1] 0.116 | ralimetinib 0.013 | [2] -0.038 | [3] 0.006 | [4] -0.017 | [5] -0.066 | [6] 0.035 | [7] 0.022 | [8] -0.028

ERLIN2 (UniProt O94905)
inactive: ibrutinib 0.033 | [1] -0.028 | ralimetinib 0.026 | [2] -0.023 | [3] -0.023 | [4] -0.012 | [5] -0.031 | [6] -0.016 | [7] 0.066 | [8] -0.014

GGT7 (UniProt Q9UJ14)
inactive: ibrutinib 0.019 | [1] 0.004 | ralimetinib -0.07 | [2] -0.106 | [3] -0.05 | [4] 0.003 | [5] -0.066 | [6] -0.032 | [7] 0.035 | [8] 0.017

EWSR1 isoform 5 (UniProt Q01844)
inactive: ibrutinib -0.016 | [1] -0.026 | ralimetinib -0.017 | [2] -0.011 | [3] 0.038 | [4] -0.012 | [5] 0.016 | [6] -0.023 | [7] -0.033 | [8] 0

EXOC6 (UniProt Q8TAG9)
UniProt Q8TAG9, sequence (Q8TAG9 whole entry, looked up): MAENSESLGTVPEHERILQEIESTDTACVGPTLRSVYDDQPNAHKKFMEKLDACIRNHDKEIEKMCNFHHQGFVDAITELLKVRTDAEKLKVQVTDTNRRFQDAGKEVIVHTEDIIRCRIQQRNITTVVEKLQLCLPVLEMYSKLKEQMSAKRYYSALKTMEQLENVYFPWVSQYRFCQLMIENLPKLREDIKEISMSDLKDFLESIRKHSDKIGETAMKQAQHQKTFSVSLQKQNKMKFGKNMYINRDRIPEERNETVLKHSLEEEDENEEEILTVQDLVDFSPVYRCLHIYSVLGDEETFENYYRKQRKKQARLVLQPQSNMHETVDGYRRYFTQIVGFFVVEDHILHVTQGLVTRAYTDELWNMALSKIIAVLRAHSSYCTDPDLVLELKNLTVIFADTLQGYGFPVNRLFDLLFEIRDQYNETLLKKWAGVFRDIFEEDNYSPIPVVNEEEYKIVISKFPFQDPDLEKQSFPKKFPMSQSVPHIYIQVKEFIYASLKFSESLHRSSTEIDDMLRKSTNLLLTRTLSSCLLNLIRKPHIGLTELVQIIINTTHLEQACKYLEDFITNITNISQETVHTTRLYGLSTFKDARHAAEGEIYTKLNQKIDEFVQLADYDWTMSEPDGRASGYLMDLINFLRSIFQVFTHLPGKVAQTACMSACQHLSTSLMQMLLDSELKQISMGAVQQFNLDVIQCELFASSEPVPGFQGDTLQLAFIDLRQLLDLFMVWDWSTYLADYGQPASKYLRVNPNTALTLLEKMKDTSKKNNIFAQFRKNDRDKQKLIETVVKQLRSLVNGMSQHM
inactive: ibrutinib 0 | [1] 0.072 | ralimetinib 0.034 | [2] -0.018 | [3] -0.049 | [4] 0.048 | [5] 0.049 | [6] -0.022 | [7] 0.042 | [8] 0.01

ENO2 (UniProt P09104)
inactive: ibrutinib -0.008 | [1] -0.014 | ralimetinib 0.031 | [2] -0.051 | [3] -0.007 | [4] -0.013 | [5] -0.029 | [6] 0.035 | [7] 0.032 | [8] 0.011

FECH isoform 2 (UniProt P22830)
inactive: ibrutinib 0.091 | [1] 0.104 | ralimetinib -0.034 | [2] 0.504 | [3] 0.327 | [4] -0.263 | [5] 0.287 | [6] 0.748 | [7] 0.028
active: [8] -1.11

EP400 isoform 5 (UniProt Q96L91)
inactive: ibrutinib -0.061 | [1] -0.018 | ralimetinib 0.02 | [2] -0.033 | [3] -0.027 | [4] 0.047 | [5] -0.014 | [6] 0.016 | [7] 0.035 | [8] 0.041

EDC3 (UniProt Q96F86)
inactive: ibrutinib 0.038 | [1] 0.016 | ralimetinib 0.004 | [2] 0.001 | [3] 0.046 | [4] 0.039 | [5] -0.014 | [6] 0.009 | [7] 0.019 | [8] -0.023

ERBIN isoform 8 (UniProt Q96RT1)
inactive: ibrutinib 0.029 | [1] -0.011 | ralimetinib -0.003 | [2] 0.01 | [3] -0.003 | [4] -0.037 | [5] 0.012 | [6] -0.007 | [7] 0.019 | [8] -0.01

FANCD2 isoform 1 (UniProt Q9BXW9)
inactive: ibrutinib 0.01 | [1] -0.009 | ralimetinib 0 | [2] -0.066 | [3] 0.048 | [4] -0.02 | [5] -0.068 | [6] 0.071 | [7] 0.011 | [8] -0.008

GCN1 (UniProt Q92616)
inactive: ibrutinib 0.016 | [1] 0.008 | ralimetinib 0.064 | [2] 0.028 | [3] -0.031 | [4] -0.016 | [5] -0.01 | [6] 0.008 | [7] 0.075 | [8] 0.026
